Common to all, as to conditions: mRNA level, 48 h; actives raise or lower the signal
Read-out in test [1]: Lipoprotein lipase (LPL), LPL (gene 4023)
Description: LTEA_HepaRG_LPL: Life Technologies and Expression Analysis (LTEA) Assay for Lipoprotein lipase (LPL) using HepaRG (AID 2283515). The method in brief:
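Differentiated HepaRG cells, plated 48 h, then exposed 48 h in serum-free induction medium to 8 concentrations (top 100 uM, half-log steps) in 0.5% DMSO, duplicate. LPL mRNA measured by qRT-PCR, normalized to ACTB, GAPDH and POLR2A.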

Read-out in test [2]: matrix metalloproteinase-10 (MMP10), MMP10 (gene 4319)
Description: LTEA_HepaRG_MMP10: Life Technologies and Expression Analysis (LTEA) Assay for matrix metalloproteinase-10 (MMP10) using HepaRG (AID 2283517). The method in brief:
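Differentiated HepaRG cells in serum-free induction medium exposed 48 h in duplicate to 8-point half-log series up to 100 uM in 0.5% DMSO. mRNA quantified by qRT-PCR, normalised to ACTB, GAPDH, POLR2A; bidirectional fit versus DMSO.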

Read-out in test [3]: Paternally Expressed 10 (PEG10), PEG10 (gene 23089)
Description: LTEA_HepaRG_PEG10: Life Technologies and Expression Analysis (LTEA) Assay for Paternally Expressed 10 (PEG10) using HepaRG (AID 2283520). Put shortly:
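HepaRG, 48 h post-plating → serum-free induction medium → 48 h chemical exposure (duplicate, 8-pt, max 100 uM, half-log, 0.5% DMSO) → lysis in RLT → TaqMan qRT-PCR for PEG10, ACTB/GAPDH/POLR2A normalisation.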

Read-out in test [4]: Protein phosphatase 2A (PPP2R4), PTPA (gene 5524)
Kind of test: LTEA_HepaRG_PPP2R4: Life Technologies and Expression Analysis (LTEA) Assay for Protein phosphatase 2A (PPP2R4) using HepaRG (AID 2283522). The method in brief:
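Readout is PPP2R4 transcript level by microfluidic qRT-PCR after 48 h chemical treatment of human HepaRG liver cells. Concentrations spanned 100 uM downward in half-log steps; gain or loss of signal was fitted relative to DMSO.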

Read-out in test [5]: solute carrier (SLC22A1), SLC22A1 (gene 6580)
Kind of test: LTEA_HepaRG_SLC22A1: Life Technologies and Expression Analysis (LTEA) Assay for solute carrier (SLC22A1) using HepaRG (AID 2283524). The method in brief: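 Differentiated human HepaRG cells in serum-free induction medium, exposed 48 h in duplicate to 8-point half-log series from 100 µM top in 0.5% DMSO. SLC22A1 mRNA by TaqMan qRT-PCR normalized to ACTB, GAPDH, POLR2A; bidirectional fit versus DMSO.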

Read-out in test [6]: NAD(P)H dehydrogenase [quinone] 1 (NQO1), NQO1 (gene 1728)
Kind of test: LTEA_HepaRG_NQO1: Life Technologies and Expression Analysis (LTEA) Assay for NAD(P)H dehydrogenase [quinone] 1 (NQO1) using HepaRG (AID 2283526). Put shortly:
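HepaRG, 48 h post-plating → serum-free induction medium → test chemical 48 h (duplicate, 100 uM top, half-log x8, 0.5% DMSO) → RNA isolation → qRT-PCR, ACTB/GAPDH/POLR2A normalization; bidirectional curve fit vs DMSO baseline.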

Read-out in test [7]: Nuclear factor erythroid 2-related factor 2 (Homo sapiens) (UniProt Q16236)
Kind of test: LTEA_HepaRG_NFE2L2: Life Technologies and Expression Analysis (LTEA) Assay for Nuclear factor erythroid 2-related factor 2 (NFE2L2) Transcription Factor using HepaRG (AID 2283527).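 Note: TaqMan qRT-PCR transcript level normalised to ACTB GAPDH and POLR2A housekeeping genes.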 The method in brief:
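Differentiated human HepaRG cells, serum-free induction medium, exposed 48 h in duplicate to eight half-log concentrations up to 100 uM in 0.5% DMSO. NFE2L2 mRNA by Fluidigm TaqMan qRT-PCR, normalised to ACTB, GAPDH, POLR2A; bidirectional change versus DMSO.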

Read-out in test [8]: succinate dehydrogenase complex iron sulfur subunit B (SDHB), SDHB (gene 6390)
Description: LTEA_HepaRG_SDHB: Life Technologies and Expression Analysis (LTEA) Assay for succinate dehydrogenase complex iron sulfur subunit B (SDHB) using HepaRG (AID 2283528). Put shortly:
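Readout is SDHB transcript level by qRT-PCR, normalised to three housekeeping genes and fitted bidirectionally against 0.5% DMSO vehicle. Human HepaRG cells were treated for 48 h at up to 100 uM.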

Read-out in test [9]: solute carrier (SLCO1B1), SLCO1B1 (gene 10599)
Kind of test: LTEA_HepaRG_SLCO1B1: Life Technologies and Expression Analysis (LTEA) Assay for solute carrier (SLCO1B1) using HepaRG (AID 2283530). Put shortly: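 Gain or loss of SLCO1B1 mRNA is fitted against the 0.5% DMSO vehicle in human HepaRG liver cells treated 48 h at up to 100 uM in half-log steps. Expression comes from qRT-PCR normalized to endogenous controls.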

Read-out in test [10]: sulfotransferase 2A1 (SULT2A1), SULT2A1 (gene 6822)
Kind of test: LTEA_HepaRG_SULT2A1: Life Technologies and Expression Analysis (LTEA) Assay for sulfotransferase 2A1 (SULT2A1) using HepaRG (AID 2283531). Put shortly:
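Cells were plated and cultured 48 h, switched to serum-free induction medium, then dosed in duplicate for 48 h (8 concentrations, max 100 uM). RNA was isolated and SULT2A1 expression measured by qRT-PCR; gain or loss of signal fitted relative to DMSO.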

Read-out in test [11]: Transforming Growth Factor (TGFA), TGFA (gene 7039)
Kind of test: LTEA_HepaRG_TGFA: Life Technologies and Expression Analysis (LTEA) Assay for Transforming Growth Factor (TGFA) using HepaRG (AID 2283532). Put shortly:
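Differentiated HepaRG cells exposed 48 hours in serum-free induction medium, 0.5% DMSO vehicle, 8-point half-log series from 100 uM, in duplicate. TGFA mRNA by TaqMan qRT-PCR, normalised to ACTB, GAPDH, POLR2A; bidirectional fit versus DMSO.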

Read-out in test [12]: Transforming Growth Factor (TGFB1), TGFB1 (gene 7040)
Description: LTEA_HepaRG_TGFB1: Life Technologies and Expression Analysis (LTEA) Assay for Transforming Growth Factor (TGFB1) Transporter using HepaRG (AID 2283533). The method in brief:
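Expression change of TGFB1 in human HepaRG cells is measured after a 48 h chemical exposure, up to 100 uM in 0.5% DMSO vehicle. Curves are fitted in both directions relative to the DMSO baseline.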

Read-out in the next test: TIMP1, TIMP1 (gene 7076)
Description: LTEA_HepaRG_TIMP1: Life Technologies and Expression Analysis (LTEA) Assay for TIMP1 using HepaRG (AID 2283534).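 Note: TaqMan qRT-PCR signal normalized to ACTB GAPDH and POLR2A housekeeping genes.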 Put shortly: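 We dosed human liver HepaRG cultures for 48 hours with up to 100 uM test chemical and measured TIMP1 expression by qRT-PCR. Activity in either direction is fitted relative to the 0.5% DMSO vehicle.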

Read-out in test [13]: MicroRNA 122 (MIR122), gene 406906
Kind of test: LTEA_HepaRG_MIR122: Life Technologies and Expression Analysis (LTEA) Assay for MicroRNA 122 (MIR122) using HepaRG (AID 2283516). Note: the transcript read is the microRNA miR-122. The method in brief: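 HepaRG plated 48 h, switched to serum-free induction medium, then treated in duplicate for 48 h (100 uM top, half-log steps, 0.5% DMSO vehicle). RNA isolated, qRT-PCR performed, concentration-response fitted both directions relative to DMSO.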

Read-out in a further test: MYC, MYC (gene 4609)
Description: LTEA_HepaRG_MYC: Life Technologies and Expression Analysis (LTEA) Assay for MYC using HepaRG (AID 2283518). The method in brief: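 Cells are thawed, plated and cultured 48 h, then treated for 48 h with test chemicals (eight half-log concentrations from 100 uM, 0.5% DMSO vehicle). RNA is isolated and MYC expression quantified by qRT-PCR against three housekeeping genes.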

Read-out in test [14]: Phosphatase and tensin (PTEN), PTEN (gene 5728)
Description: LTEA_HepaRG_PTEN: Life Technologies and Expression Analysis (LTEA) Assay for Phosphatase and tensin (PTEN) using HepaRG (AID 2283523). The method in brief: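 HepaRG cells, 48 h after plating, exposed in duplicate for 48 h in serum-free induction medium to 8 half-log concentrations up to 100 uM (0.5% DMSO). PTEN mRNA by qRT-PCR, normalized to ACTB, GAPDH, POLR2A; bidirectional fit versus DMSO.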

Read-out in test [15]: Pyruvate Dehydrogenase Kinase 4 (PDK4), PDK4 (gene 5166)
Description: LTEA_HepaRG_PDK4: Life Technologies and Expression Analysis (LTEA) Assay for Pyruvate Dehydrogenase Kinase 4 (PDK4) using HepaRG (AID 2283525). The method in brief: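 HepaRG cells plated 48 h, then switched to serum-free induction medium and exposed in duplicate for 48 h to 8 half-log concentrations from 100 uM in 0.5% DMSO. PDK4 mRNA measured by qRT-PCR, normalized to ACTB, GAPDH and POLR2A; bidirectional fit versus DMSO.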

Read-out in test [16]: Signal transducer and activator of transcription 3 (Homo sapiens) (UniProt P40763)
Kind of test: LTEA_HepaRG_STAT3: Life Technologies and Expression Analysis (LTEA) Assay for Signal transducer and activator of transcription (STAT3) using HepaRG (AID 2283529). The method in brief:
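Differentiated HepaRG cells, serum-free induction medium, dosed 48 h in duplicate, 8 half-log concentrations from 100 uM in 0.5% DMSO. STAT3 mRNA by qRT-PCR, normalised to ACTB, GAPDH, POLR2A; bidirectional fit versus DMSO.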

Read-out in test [17]: matrix metalloproteinase-3 (MMP3), MMP3 (gene 4314)
Description: LTEA_HepaRG_MMP3: Life Technologies and Expression Analysis (LTEA) Assay for matrix metalloproteinase-3 (MMP3) using HepaRG (AID 2283519). The method in brief:
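HepaRG cells (~100,000/well) in serum-free induction medium were dosed in duplicate for 48 h with an 8-point half-log series from 100 uM, 0.5% DMSO. MMP3 mRNA was quantified by Fluidigm TaqMan qRT-PCR, normalized to three housekeeping genes.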

Read-out in test [18]: Nuclear factor NF-kappa-B p105 subunit (Homo sapiens) (UniProt P19838)
Kind of test: LTEA_HepaRG_NFKB1: Life Technologies and Expression Analysis (LTEA) Assay for Nuclear Factor Kappa B Subunit 1 (NFKB1) using HepaRG (AID 2283521).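 Note: TaqMan qRT-PCR transcript normalised to ACTB GAPDH and POLR2A housekeeping genes.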 Put shortly: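 HepaRG, 48 h exposure; 8-pt half-log series from 100 uM in 0.5% DMSO; duplicates. Readout: NFKB1 mRNA by qRT-PCR (Fluidigm arrays), housekeeping-normalized. Gain/loss fit vs DMSO baseline.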

Drawing on PubChem BioAssay (EPA / NIEHS), this text covers outcome and AC50 for four compounds.

Structures are written as SMILES. Activity calls are given as the source filed them. Rule for the calls: active = hit-call score of the fitted dose curve at least 0.9, where 1 is the maximum; inactive = score below 0.9.

For orientation: AC50 means the concentration giving half of the maximal activity seen.

Sequence of Nuclear factor erythroid 2-related factor 2 (Homo sapiens) (Q16236 whole entry, looked up): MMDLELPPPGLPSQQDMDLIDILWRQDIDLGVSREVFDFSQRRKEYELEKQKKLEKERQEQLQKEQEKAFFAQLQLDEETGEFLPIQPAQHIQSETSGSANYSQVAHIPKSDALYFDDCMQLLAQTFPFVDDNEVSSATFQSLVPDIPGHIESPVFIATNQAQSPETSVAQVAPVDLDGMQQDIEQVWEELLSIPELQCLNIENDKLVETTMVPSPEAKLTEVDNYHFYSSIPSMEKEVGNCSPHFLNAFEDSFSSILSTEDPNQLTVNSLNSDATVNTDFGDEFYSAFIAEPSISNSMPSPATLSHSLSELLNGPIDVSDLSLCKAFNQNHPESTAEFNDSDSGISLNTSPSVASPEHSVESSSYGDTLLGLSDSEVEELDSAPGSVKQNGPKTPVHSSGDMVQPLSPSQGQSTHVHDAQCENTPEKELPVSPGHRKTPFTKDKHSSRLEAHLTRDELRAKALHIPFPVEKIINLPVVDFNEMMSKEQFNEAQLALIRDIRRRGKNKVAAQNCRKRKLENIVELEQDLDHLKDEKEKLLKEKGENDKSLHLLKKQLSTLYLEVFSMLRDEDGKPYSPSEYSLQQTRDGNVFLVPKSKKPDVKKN
Sequence of Signal transducer and activator of transcription 3 (Homo sapiens) (P40763 whole entry, looked up): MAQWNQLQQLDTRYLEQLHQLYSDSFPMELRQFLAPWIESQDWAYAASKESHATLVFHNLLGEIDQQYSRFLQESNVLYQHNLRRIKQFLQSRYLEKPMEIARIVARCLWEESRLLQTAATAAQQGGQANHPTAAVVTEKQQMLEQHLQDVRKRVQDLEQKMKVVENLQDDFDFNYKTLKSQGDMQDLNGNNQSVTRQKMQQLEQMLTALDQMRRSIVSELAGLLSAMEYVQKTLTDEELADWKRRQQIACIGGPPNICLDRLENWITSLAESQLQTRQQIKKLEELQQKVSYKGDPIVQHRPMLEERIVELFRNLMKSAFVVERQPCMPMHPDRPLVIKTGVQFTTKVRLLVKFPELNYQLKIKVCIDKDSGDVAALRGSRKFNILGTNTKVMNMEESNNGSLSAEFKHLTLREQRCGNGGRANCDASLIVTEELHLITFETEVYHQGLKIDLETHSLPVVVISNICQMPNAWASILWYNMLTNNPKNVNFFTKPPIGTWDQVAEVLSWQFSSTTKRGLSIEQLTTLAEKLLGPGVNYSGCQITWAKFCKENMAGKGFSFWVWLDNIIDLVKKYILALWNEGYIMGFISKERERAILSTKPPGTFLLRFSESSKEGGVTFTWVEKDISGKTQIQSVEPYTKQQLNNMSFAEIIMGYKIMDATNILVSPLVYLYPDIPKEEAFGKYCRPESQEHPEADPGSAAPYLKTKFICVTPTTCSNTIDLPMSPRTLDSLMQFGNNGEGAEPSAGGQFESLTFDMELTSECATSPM
Sequence of Nuclear factor NF-kappa-B p105 subunit (Homo sapiens) (P19838 whole entry, looked up): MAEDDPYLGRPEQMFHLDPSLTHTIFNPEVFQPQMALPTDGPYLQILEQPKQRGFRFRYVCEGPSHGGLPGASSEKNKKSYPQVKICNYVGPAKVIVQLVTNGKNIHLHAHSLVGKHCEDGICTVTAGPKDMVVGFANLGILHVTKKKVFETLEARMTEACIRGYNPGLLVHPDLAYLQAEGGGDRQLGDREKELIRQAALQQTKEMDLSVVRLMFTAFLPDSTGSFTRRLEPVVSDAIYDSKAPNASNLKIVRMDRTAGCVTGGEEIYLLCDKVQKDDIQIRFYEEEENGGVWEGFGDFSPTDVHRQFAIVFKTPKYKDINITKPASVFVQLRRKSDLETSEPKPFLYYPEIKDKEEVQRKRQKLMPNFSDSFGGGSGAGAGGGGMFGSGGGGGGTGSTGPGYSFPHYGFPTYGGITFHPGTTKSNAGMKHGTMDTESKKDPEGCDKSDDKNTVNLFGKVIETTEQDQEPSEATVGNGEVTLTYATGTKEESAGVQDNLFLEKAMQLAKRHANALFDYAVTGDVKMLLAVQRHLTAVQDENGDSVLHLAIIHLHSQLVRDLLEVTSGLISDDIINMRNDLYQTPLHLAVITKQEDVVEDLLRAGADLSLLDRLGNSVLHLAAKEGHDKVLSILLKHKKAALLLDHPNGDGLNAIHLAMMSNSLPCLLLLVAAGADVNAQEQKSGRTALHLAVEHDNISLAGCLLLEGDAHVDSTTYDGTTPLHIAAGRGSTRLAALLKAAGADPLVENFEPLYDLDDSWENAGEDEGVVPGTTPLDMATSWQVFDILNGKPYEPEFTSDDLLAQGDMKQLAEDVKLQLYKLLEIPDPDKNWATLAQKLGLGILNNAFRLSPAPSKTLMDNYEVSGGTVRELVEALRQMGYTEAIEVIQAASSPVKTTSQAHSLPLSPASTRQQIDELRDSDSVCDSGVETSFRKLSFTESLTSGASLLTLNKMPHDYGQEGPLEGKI

On to `CCCOC(=O)c1cc(O)c(O)c(O)c1`, for which the result in test [1], in test [2], in test [3], in test [4], in test [5] and in test [6] was inactive. For the same compound, the result in test [7], in [8], in test [9], in [10], in test [11] and in test [12] was inactive. Moreover, the result with TIMP1, TIMP1 (gene 7076) was inactive.
For `CCCC(=O)OCCC(C)C`, the outcome is “inactive” in [1]; “inactive” in test [13]; “inactive” in the test with MYC, MYC (gene 4609); “inactive” in [3]; “inactive” in [4]; “inactive” in test [14]. The compound was called inactive in test [5], in test [15], in test [6], in test [7], in test [8] and in test [16]. Further, the outcome in [9] is “inactive”; in [10] it was “inactive”; in test [12], “inactive”; with TIMP1, TIMP1 (gene 7076), “inactive”.
Turning to `Oc1ccccc1`, the outcome in [1], in test [13], in [17], in test [3], in [4] and in test [14] was inactive. The result in [5], in [15], in [6], in test [7], in test [8] and in test [9] was inactive. The outcome in test [10] is “inactive”; in test [12], “inactive”; in the test with TIMP1, TIMP1 (gene 7076), “inactive”.
Regarding `Cc1ccc2oc(CN(Cc3ccccc3)C(=O)Nc3c(F)cc(F)cc3F)c(-c3ccc(Cl)cc3)c2c1`, the AC50 in test [1] is 56.4 µM (active); in [5] it was 44.2 µM (active). Besides, the compound was called inactive in [13], in [3], in test [18], in [4], in test [6] and in test [7]. The outcome is “inactive” in test [8]; “inactive” in test [16]; “inactive” in test [9]; “inactive” in test [10]; “inactive” in test [12]; “inactive” with TIMP1, TIMP1 (gene 7076).
